In the library only some 4% were active in any assay of this set; here they are far more common.
Anthrax LF inh2: inhibitors of Bacillus anthracis lethal factor protease; P15917; inhibition, % at 10 µM; 360,000 compounds, 0.12% hits; AID 588501; multiplex microsphere protease cleavage assay, LF; further: plate controls were buffer without enzyme for full effect and enzyme alone for no effect
MazEF act: MazEF (E. coli) toxin RNase activation; AID 504720; 350,000 compounds, 0.32% hits; FAM/BHQ RNA-DNA oligo cleavage fluorescence, 5 h; activation, % at 20 µM; P0AE70; in the data active means activation above about 50%
Target sequence (P0AE70 whole entry, looked up): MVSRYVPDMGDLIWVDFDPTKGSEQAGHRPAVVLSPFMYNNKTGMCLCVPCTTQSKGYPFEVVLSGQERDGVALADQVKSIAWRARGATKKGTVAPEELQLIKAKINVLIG
Bead autofluor: flagged as autofluorescent in microsphere protease counterscreen | compound autofluorescence counterscreen, microsphere flow cytometry; hits give high values | fluorescence intensity (test concentration not listed) | 360,000 compounds, 3.1% hits | AID 624483; in the data active means fluorescence intensity above about 16000; inconclusive means no clear call, values can overlap the other calls
DUSP3 inh: DUSP3 (human) phosphatase inhibition | 290,000 compounds, 0.52% hits | recombinant VHR phosphatase, pNPP absorbance | inhibition, % at 13.3 µM | AID 1654; in the data active means inhibition above about 50%
Target sequence (P51452 whole entry, looked up): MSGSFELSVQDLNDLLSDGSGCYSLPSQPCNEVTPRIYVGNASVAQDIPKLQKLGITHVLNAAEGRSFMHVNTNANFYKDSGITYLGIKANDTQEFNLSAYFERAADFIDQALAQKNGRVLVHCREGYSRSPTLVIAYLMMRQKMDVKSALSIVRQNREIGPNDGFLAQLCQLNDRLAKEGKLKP
BoNT-F LC inh: blocks Botulinum neurotoxin F light chain protease; inhibition, % at 10 µM; Multiplex microsphere protease cleavage assay, flow cytometry; 360,000 compounds, 0.22% hits; in the data active means inhibition above about 35%, passing the limit was not always enough; inconclusive means no clear call, values can overlap the other calls; further: plate controls were buffer without enzyme for full effect and enzyme alone for no effect
BoNT A protease: inhibitors of Botulinum neurotoxin A light chain protease; inhibition, % at 10 µM; multiplex microsphere protease substrate cleavage, flow cytometry; 360,000 compounds, 0.17% hits; further: plate controls were buffer without enzyme for full effect and enzyme alone for no effect
BoNTA LC inh 1: BoNT/A light chain protease inhibition | shares compounds with BoNT-F LC inh | multiplex microsphere protease assay, flow cytometry | inhibition, % at 10 µM | 720 compounds, 3% hits; in the data active means inhibition above about 32%
BoNTF LC inh 1: BoNT/F light chain protease inhibition; shares compounds with BoNT-F LC inh; multiplex microsphere protease cleavage assay, flow cytometry; inhibition, % at 10 µM; 720 tested, under 10 active; AID 602140; call rule not given here
Anthrax LF CP1: Bacillus anthracis lethal factor protease inhibition; multiplex microsphere protease cleavage assay, LF; AID 602142; 720 tested, under 10 active; inhibition, % at 10 µM; shares compounds with BoNT-F LC inh; call rule not given here
* hit, by the source's call; ? = inconclusive; / = not tested or not shown. Unless noted, no stated cut-off is given here; in the data, active means inhibition above about 30%; inconclusive means no clear call, values can overlap the other calls; inactive means below that.

SMILES	Anthrax LF inh2	MazEF act	Bead autofluor	DUSP3 inh	BoNT-F LC inh	BoNT A protease	BoNTA LC inh 1	BoNTF LC inh 1	Anthrax LF CP1
CS(=O)(=O)Nc1ccc(C2=NN(C(=O)CCCC(=O)O)C(c3cccs3)C2)cc1 (centres undefined)	-3	-7	4361	4	37*	-4	0	-3	-4
CCSc1ncnc2c1sc1nc3c(cc12)COC(C)(C)C3	2	1	2577	26	36*	3	-1	-8	-4
O=C(Cn1nc(-c2ccccc2)ccc1=O)NCc1ccc2c(c1)OCO2	1	-6	10832	21	0	-1	/	/	/
Cc1nc(-c2ccccc2)sc1-c1n[nH]c(=S)n1C	24	5	?	8	54*	30*	0	-4	-3
CCCNC(=O)c1c(O)c2c([nH]c1=O)CCCC2	3	9	3501	-5	2	0	/	/	/
CCC1=Nc2ccccc2-c2nnc(SC)nc2O1	-8	15	4512	-14	34	2	0	-4	-7
O=C(NCc1ccco1)c1cc2n(n1)C(C(F)(F)F)CC(c1ccc(F)cc1)N2 (centres undefined)	-13	-2	4205	6	7	0	/	/	/
Cc1ccc(NC(=O)Cc2ccc(Cl)cc2)nc1	47*	5	?	/	?	3	-2	-6	-1
CC(C)(C)CN1CCNC(=O)C1CC(=O)N1CCC(C(=O)N2CCOCC2)CC1 (centres undefined)	9	-25	4757	1	4	-1	/	/	/
NC(=O)c1ccc(-c2noc(-c3ccccc3F)n2)cc1	-9	-4	3907	/	-3	0	/	/	/
Cc1cccc(NC(=O)c2ccccc2-c2ccccc2)c1	-9	9	3287	25	4	1	/	/	/
CCOc1ccc(OCCC(=O)NNC(=O)c2cc(C)oc2C)cc1	-4	1	6569	/	-10	-2	/	/	/
COc1cc2c(cc1OC)C(C)N(C(=S)Nc1ccccc1)CC2 (centres undefined)	-1	3	3695	-4	-11	-2	/	/	/
Clc1ccccc1-c1nnc2n1CCCCC2	37*	4	3259	9	-17	-10	0	5	2
COc1cc(C(=O)NCc2ccc3[nH]c(C)cc3c2)cc(OC)c1OC	-36	5	2596	10	-70	53*	0	-12	-4
CCOC(=O)Cc1csc(N/C(=N/S(=O)(=O)c2ccc(F)cc2F)c2ccccc2)n1	0	5	2026	-8	-2	0	/	/	/
CCOC(=O)c1sc2nc(-c3ccco3)c3c(c2c1N)CC(C)(C)OC3	20	6	10754	10	7	33*	8	3	5
COc1cc(OC)cc(-c2c(C#Cc3ccsc3)c3cc(-c4ccc5c(c4)OCO5)ccc3n2C)c1	-11	-13	3681	/	-6	0	/	/	/
COC(=O)c1ccc(CNC(=O)CCc2c[nH]c3ccccc23)cc1	10	-2	3982	21	81*	4	0	6	1
O=C(c1ccccc1F)N1CCN(S(=O)(=O)c2ccc3ccccc3c2)CC1	1	2	3482	-5	-16	-3	/	/	/
CCNC(=S)NNC(=O)c1ccncc1	-2	1	6879	28	4	2	/	/	/
COc1ccc(N(C(=O)Cc2cccs2)C(C(=O)NC2CCCC2)c2ccncc2)cc1OC (centres undefined)	-5	1	3709	-12	-11	-1	/	/	/
Cc1ccc(S(=O)(=O)N2CCCN(c3nc4cc(C)ccc4cc3C#N)CC2)cc1	16	-23	13376	13	32	40*	12	-3	2
CN(C)c1ccc(N=Cc2c(O)n(CCC3=CCCCC3)c(=O)[nH]c2=O)cc1	-6	-25	5750	9	-6	0	/	/	/
CN(C)c1nc(Nc2ccc(F)cc2)nc(Oc2ccc(F)cc2)n1	-90	11	1636	16	-254	57*	-1	-4	-1
SMILES	Anthrax LF inh2	MazEF act	Bead autofluor	DUSP3 inh	BoNT-F LC inh	BoNT A protease	BoNTA LC inh 1	BoNTF LC inh 1	Anthrax LF CP1
COc1ccccc1Cn1c(C)nc2ccccc21	-12	7	4417	25	39*	1	-1	-2	-1
COc1ccc(C(=O)NCc2ccc3[nH]c(C)cc3c2)cc1OC	-4	1	3032	19	-45	65*	0	-4	3
CN(C)NC(=S)Nc1cccc(Cl)c1	-1	9	?	29	?	?	/	/	/
O=C(NCC1CCCO1)c1nn2c(c1Cl)NC(c1ccc(F)cc1)CC2C(F)(F)F (centres undefined)	6	1	6915	7	0	0	/	/	/
COc1ccccc1CNC(=O)Cc1c[nH]c2ccccc12	-6	8	2995	2	36*	1	-1	-1	2
COCCCNCCCCOc1ccc(Br)cc1C	-1	6	2506	-5	36*	5	5	-10	-2
CCN(CC)CC(=O)Nc1nc(-c2ccc(Cl)cc2)cs1	1	-1	2681	29	0	1	/	/	/
Cc1cc(Br)c(NC(=O)c2ccccc2[N+](=O)[O-])cc1C	-2	-1	2621	11	-5	0	/	/	/
COc1ccccc1NS(=O)(=O)c1ccc2[nH]c(=O)[nH]c2c1	-8	0	3623	8	36*	2	0	-4	0
O=C(NCCN1CCOCC1)c1ccc2c(c1)N(Cc1ccccc1)CCS2	-4	2	4214	17	-7	-1	/	/	/
CCN1CCc2[nH]c3ccccc3c2C1	15	-3	3806	10	54*	5	-2	-9	-3
O=C(NC1CCCC1)C(c1cccnc1)N(Cc1ccccc1)C(=O)c1csnn1 (centres undefined)	6	0	3682	53*	43*	1	0	0	1
COc1ccc(OCc2nnc(SCC(=O)N3c4ccccc4Sc4ccc(Cl)cc43)o2)cc1	-5	-1	5625	33	-2	0	/	/	/
COc1ccc(C(O)c2nc(-c3ccc(C)c(C)c3)cs2)cc1 (centres undefined)	3	/	3896	/	0	0	/	/	/
COc1ccccc1Oc1ncnc2sccc12	0	-3	3310	30	37*	5	-2	-5	-2
O=C(Nc1cc(C(F)(F)F)ccc1N1CCOCC1)c1cccc(F)c1	-1	1	2713	-14	0	0	/	/	/
O=C1CN(Cc2ccccc2)CC(=O)N1	-1	-6	3950	/	46*	-2	-1	-2	0
COc1ccc2c(c1)/C(=C/c1cnc[nH]1)C(=O)N2	-12	0	6058	-22	2	0	/	/	/

Screening data (PubChem BioAssay)
